# Experimental data reported in the supplement of paper PMC7393113.
# Where a name gives a salt, the structure may show the parent alone. ± gives the standard deviation of the averaged measurements.
# Tested on: iBMDM (immortalised mouse bone-marrow-derived macrophages), LPS-stimulated
# Test: mitochondrial superoxide (MitoSOX fluorescence) fold increase over unstimulated control; higher = more LPS-induced mitochondrial ROS (less inhibition)
# Settings: inhibitor concentration: 500 nM, LPS: 100 ng/ml
# Outline: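 Values are fold induction of mitochondrial superoxide relative to untreated macrophages, as a mean of replicates. Immortalised mouse bone-marrow-derived macrophages, seeded in triplicate in black 96-well plates, spent 20 h in phenol-red-free 1% FCS/DMEM before a 30 min pretreatment with kinase inhibitors (500 nM). After 10 min loading with 1 μM MitoSox, cells received LPS (100 ng/ml), and fluorescence (510/580 nm) was measured every 60 min for 4 h.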
SMILES,mitochondrial superoxide (time after LPS: 1 h),mitochondrial superoxide (time after LPS: 2 h),mitochondrial superoxide (time after LPS: 4 h)
CN(C)c1ccc(-c2nc3ncc(Cl)c(N4CCN(CC(=O)Nc5nccs5)CC4)c3[nH]2)cc1,1.21 ± 0.037,1.278 ± 0.0079,1.35 ± 0.039
O=c1cc(N2CCOCC2)oc2c1ccc1ccccc12,1.13 ± 0.049,1.11 ± 0.062,1.17 ± 0.062
O=c1sn(-c2cccc3ccccc23)c(=O)n1Cc1ccccc1 [Tideglusib],1.14 ± 0.068,1.17 ± 0.049,1.29 ± 0.062
O=c1cc(N2CCOCC2)oc2c(-c3cccc4c3sc3ccccc34)cccc12,1.31 ± 0.028,1.4 ± 0.037,1.55 ± 0.042
NC(=O)c1ccc(N(C(N)=O)c2c(F)cccc2F)nc1-c1ccc(F)cc1F,1.2 ± 0.026,1.27 ± 0.087,1.327 ± 0.0024
O=C(Nc1cccc(Nc2ncc(Br)c(NCCc3cnc[nH]3)n2)c1)N1CCCC1,1.13 ± 0.088,1.11 ± 0.043,1.16 ± 0.04
N#Cc1c(Oc2ccc(F)c(NC(=O)Cc3cccc(C(F)(F)F)c3)c2)ccc2nc(NC(=O)C3CC3)sc12,1.35 ± 0.087,1.49 ± 0.076,1.66 ± 0.076
COc1cc(CCc2cc(NC(=O)c3ccc(N4CC(C)NC(C)C4)cc3)n[nH]2)cc(OC)c1 (centres undefined),1.26 ± 0.04,1.42 ± 0.032,1.53 ± 0.092
Oc1ccc(Nc2nc(-c3ccc(Cl)cc3)cs2)cc1,1.47 ± 0.039,1.56 ± 0.01,1.71 ± 0.11
NC(=O)c1cnc(N[C@@H]2CCCC[C@@H]2N)nc1Nc1cccc(-n2nccn2)c1,1.38 ± 0.058,1.57 ± 0.08,1.71 ± 0.11
Cc1ccc(S(=O)(=O)Nc2nc3ccccc3nc2Nc2ccc3nsnc3c2)cc1,1.4 ± 0.089,1.48 ± 0.091,1.56 ± 0.041
CC(C)c1cnn2c(NCc3ccccc3)cc(NCCCCCCN)nc12,1.16 ± 0.054,1.25 ± 0.025,1.47 ± 0.059
CCCCCCCCc1ccc(CCC(N)(CO)CO)cc1 [Fingolimod (FTY720) HCl],1.15 ± 0.043,1.19 ± 0.071,1.31 ± 0.038
Nc1ncnc2c1c(-c1cccc(OCc3ccccc3)c1)cn2C1CC(CN2CCC2)C1 (centres undefined),1.36 ± 0.069,1.48 ± 0.037,1.63 ± 0.029
C=CCc1ccc(O)c(-c2ccc(O)c(CC=C)c2)c1 [Honokiol],1.24 ± 0.031,1.31 ± 0.1,1.39 ± 0.096
Cc1ccc(NC(=O)c2ccc(CN3CCN(C)CC3)cc2)cc1Nc1nccc(-c2cccnc2)n1 [Imatinib Mesylate (STI571)],1.626 ± 0.013,1.76 ± 0.045,1.72 ± 0.03
O=C(c1ccc(Nc2nccc(-c3cc4ccccc4s3)n2)cc1)N1CCC(N2CCCC2)CC1 [IKK-16 (IKK Inhibitor VII)],1.08 ± 0.084,1.09 ± 0.087,1.16 ± 0.17
CNC(=O)c1cc(Oc2ccc(NC(=O)Nc3ccc(Cl)c(C(F)(F)F)c3)cc2)ccn1 [Sorafenib Tosylate],1.6 ± 0.039,1.68 ± 0.099,1.73 ± 0.077
C[C@H](Nc1ncnc2nc[nH]c12)c1cc2cccc(Cl)c2c(=O)n1-c1ccccc1,1.09 ± 0.045,1.2 ± 0.032,1.31 ± 0.023
CCc1cc(Nc2nccc(-c3c(-c4ccc(OC)c(C(=O)Nc5c(F)cccc5F)c4)nc4ccccn34)n2)c(OC)cc1N1CCC(N2CCN(S(C)(=O)=O)CC2)CC1,1.3 ± 0.016,1.4 ± 0.079,1.5 ± 0.03
Clc1ccc(C2(c3ccc(-c4cn[nH]c4)cc3)CCNCC2)cc1,1.16 ± 0.065,1.21 ± 0.061,1.25 ± 0.042
Cc1cnc(Nc2ccc(OCCN3CCCC3)cc2)nc1Nc1cccc(S(=O)(=O)NC(C)(C)C)c1,1.18 ± 0.14,1.33 ± 0.21,1.42 ± 0.22
CCc1cccc(CC)c1NC(=O)N1Cc2[nH]nc(NC(=O)c3ccc(N4CCN(C)CC4)cc3)c2C1,1.09 ± 0.027,1.24 ± 0.015,1.34 ± 0.099
O=C(NCc1cccc(O)c1)Nc1nc(-c2ccncc2)cs1,1.36 ± 0.026,1.44 ± 0.015,1.64 ± 0.017
CC(C)n1nc(-c2ccc3oc(N)nc3c2)c2c(N)ncnc21,1.34 ± 0.018,1.57 ± 0.055,1.78 ± 0.051
CCc1ccc(/C=C2/SC(=S)NC2=O)cc1,1.137 ± 0.0067,1.22 ± 0.042,1.36 ± 0.0082
CCN(CCO)CCCOc1ccc2c(Nc3cc(CC(=O)Nc4cccc(F)c4)[nH]n3)ncnc2c1 [Barasertib (AZD1152-HQPA)],1.33 ± 0.093,1.39 ± 0.13,1.44 ± 0.13

SMILES,mitochondrial superoxide (time after LPS: 1 h),mitochondrial superoxide (time after LPS: 2 h),mitochondrial superoxide (time after LPS: 4 h)
CCc1cnn2c(NCc3ccc[n+]([O-])c3)cc(N3CCCC[C@H]3CCO)nc12,1.28 ± 0.066,1.33 ± 0.055,1.63 ± 0.066
O=Nc1c(-c2c(O)[nH]c3cc(Br)ccc23)[nH]c2ccccc12,1.3 ± 0.081,1.43 ± 0.041,1.64 ± 0.067
O=C1c2ccccc2-c2n[nH]c3cccc1c23,1.12 ± 0.027,1.2 ± 0.15,1.3 ± 0.13
COc1c(C)c(C(=O)c2ccc(N)c(C(=O)O)c2)n2ccccc12,1.19 ± 0.076,1.26 ± 0.036,1.32 ± 0.062
Cn1cc(-c2ccc3nnc(Sc4ccc5ncccc5c4)n3n2)cn1,1.33 ± 0.036,1.4 ± 0.04,1.525 ± 0.0078
Cc1cc(C)nc(NS(=O)(=O)c2ccc(NC(=S)NC(=O)COc3ccc(Br)cc3Cl)cc2)n1,1.42 ± 0.087,1.45 ± 0.1,1.61 ± 0.055
O=C(NCc1ccccc1)c1csc(Nc2ccncn2)n1 [Thiazovivin],1.11 ± 0.012,1.2 ± 0.078,1.29 ± 0.11
Cc1cn(-c2cc(NC(=O)c3ccc(C)c(Nc4nccc(-c5cccnc5)n4)c3)cc(C(F)(F)F)c2)cn1 [Nilotinib (AMN-107)],1.45 ± 0.049,1.53 ± 0.07,1.65 ± 0.1
CC1(C)CNc2cc(NC(=O)c3cccnc3NCc3ccncc3)ccc21 [Motesanib Diphosphate (AMG-706)],1.55 ± 0.066,1.63 ± 0.12,1.71 ± 0.053
Cc1ccc(F)c(NC(=O)Nc2ccc(-c3cccc4[nH]nc(N)c34)cc2)c1 [Linifanib (ABT-869)],1.66 ± 0.077,1.72 ± 0.074,1.83 ± 0.067
O=C(c1ccc(/C=C/c2n[nH]c3ccccc23)cc1)N1CCNCC1,1.09 ± 0.063,1.19 ± 0.067,1.33 ± 0.035
O=C1NCCc2[nH]c(-c3ccncc3)cc21,1.31 ± 0.054,1.41 ± 0.039,1.63 ± 0.06
CC[C@@H]1C(=O)N(C)c2cnc(Nc3ccc(C(=O)N[C@H]4CC[C@H](N5CCN(CC6CC6)CC5)CC4)cc3OC)nc2N1C(C)C [Volasertib (BI 6727)],1.18 ± 0.016,1.27 ± 0.026,1.37 ± 0.043
CC(=O)Nc1nc(C)c(-c2ccc(Cl)c(S(=O)(=O)NCCO)c2)s1,1.02 ± 0.067,1.15 ± 0.03,1.23 ± 0.048
CC1=C(C(=O)Nc2cc3cn[nH]c3cc2F)C(c2ccc(C(F)(F)F)cc2)CC(=O)N1 (centres undefined),1.23 ± 0.085,1.26 ± 0.033,1.35 ± 0.057
C#Cc1cccc(Nc2ncnc3cc4c(cc23)OCCOCCOCCO4)c1 [Icotinib],1.16 ± 0.036,1.19 ± 0.021,1.31 ± 0.02
Cn1c(=O)c(F)c(Nc2ccc(I)cc2F)c2c(=O)n(C[C@@H](O)CO)cnc21,1.36 ± 0.021,1.39 ± 0.028,1.51 ± 0.055
O=C1C(c2c(O)[nH]c3ccccc23)=Nc2ccccc21 [Indirubin],1.22 ± 0.026,1.34 ± 0.073,1.42 ± 0.048
COc1cc2c(N3CCN(C(=O)Nc4ccc(OC(C)C)cc4)CC3)ncnc2cc1OCCCN1CCCCC1 [Tandutinib (MLN518)],1.61 ± 0.038,1.77 ± 0.029,1.72 ± 0.062
Cc1cnc(-c2cnc(NCCNc3ccc(C#N)cn3)nc2-c2ccc(Cl)cc2Cl)[nH]1,1.14 ± 0.048,1.09 ± 0.041,1.25 ± 0.027
CCN1CCN(c2ccc(Nc3cc(N(C)C(=O)Nc4c(Cl)c(OC)cc(OC)c4Cl)ncn3)cc2)CC1,1.2 ± 0.021,1.24 ± 0.035,1.35 ± 0.06
COC(=O)c1ccc2c(C(=Nc3ccc(N(C)C(=O)CN4CCN(C)CC4)cc3)c3ccccc3)c(O)[nH]c2c1 [Nintedanib (BIBF 1120)],1.43 ± 0.015,1.5 ± 0.056,1.72 ± 0.037
Cn1cc(-c2ccc3ncc(Cc4ccc5ncccc5c4)n3n2)cn1,1.24 ± 0.1,1.34 ± 0.053,1.61 ± 0.14
Cn1cc(-c2[nH]c3cc(NC(=O)[C@H](N)C4CCCCC4)cc4c3c2C=NNC4=O)cn1,1.15 ± 0.062,1.15 ± 0.043,1.27 ± 0.029
Cc1cc2c(F)c(Oc3ncnn4cc(OC[C@@H](C)OC(=O)[C@H](C)N)c(C)c34)ccc2[nH]1,1.37 ± 0.023,1.46 ± 0.058,1.53 ± 0.016
Cc1nc(NC(=O)N2CCC[C@H]2C(N)=O)sc1-c1csc(C(C)(C)C)n1,1.31 ± 0.053,1.43 ± 0.015,1.64 ± 0.053
